# Data taken from PubChem BioAssay AID1508600 (Functional Genomics Laboratory (NCATS/FGL), 2020).
# Hit rate of the full screen: of about 53,000 sequences, about 3,700 (7%) were called active. This is one part of a sample in which actives are shown more often than they occur.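 The calls were made as follows: active = gene knockdowns whose robust z-score for IL-1 alpha signal is at least 2 or at most -2, so actives lie on both sides; inactive = the rest.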
# Assay: Components of the Cytosolic LPS Sensing Pathway: Gene Identification via Genome-wide siRNA Screen;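 also: robust z of the log signal after scaling to non-targeting control siRNA wells of the plate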
# Details: RAW264.7 macrophages, IL-1a HTRF, actives lie on both sides, screened at 100 nM (by protocol), cells primed 5 h with Pam3CSK4 first
# Outline: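 Using IL-1a HTRF as read-out, the screen measured release from RAW264.7 cells after 48h siRNA knockdown (100 nM), 5 h Pam3CSK4 priming and 24 h cytosolic LipidA. Values were expressed relative to negative-control wells as robust z-scores.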
row,Sequence,z-score
1,GGGUAUAUUUGGAACUACGTT against Ppa1,-1.2 (inactive)
2,GCAAGAUACUGACCACUAGTT against Krt25,0.14 (inactive)
3,GCGAUACAACUCUUAUGACTT against Dennd5b,-0.521 (inactive)
4,GGACCCUUUCUUUGAUAUGTT against Rpe,1.01 (inactive)
5,GGCAAGCUGAAGAUGAACATT against Ntn1,-1.14 (inactive)
6,GGACUGUGGAUAACCUGCUTT against Hspb2,-2.55 (active)
7,GGACGAGAACAUCUUAAUCTT against Pim1,1.58 (inactive)
8,GGUACCAUUCGUUCAAACCTT against 3830406C13Rik,0.416 (inactive)
9,GGAGAAAUAUGUAUGUACATT against Ece2,2.01 (active)
10,GCCAUAUCAACCGUAUUGGTT against Lzts3,-2.58 (active)
11,GGAGACCUUACCACUUGAATT against Ephx1,-1.2 (inactive)
12,GGAUCAACAGUCAAUUGUGTT against Tax1bp1,-2.16 (active)
13,CCAAUUCACUUAGGAGCUGTT against Psma4,-2.1 (active)
14,GCGGCGCAUGACUGAAAGATT against Chd8,0.86 (inactive)
15,GCGUGAGCUAAUGUUCACATT against Agpat2,-0.255 (inactive)
16,GGAGGAAUCAAAGGCUCCUTT against Slc39a5,-0.319 (inactive)
17,GGAUACAUUCCAGACAUACTT against Map3k2,-0.0192 (inactive)
18,GGAGUAGAAGAAGAGGAGUTT against Mrpl50,0.946 (inactive)
19,GCAAACGACGAAAGUCCAATT against Usp49,-1.63 (inactive)
20,GGAUUUAGCUAAGAGAGGGTT against Zmat3,-0.125 (inactive)
21,GCUGUGUGGACAAAGUCUGTT against Clec4b1,-0.398 (inactive)
22,GGAAAAACAGUGCAGAUGGTT against Smchd1,0.228 (inactive)
23,GCCACGACACGAUGACAUATT against Plcxd1,0.918 (inactive)

row,Sequence,z-score
1,GGGUCCUAAGGGAUUUAUUTT against Klf16,-0.49 (inactive)
2,CCCUAAUCUGGUGAACGAUTT against Mfap5,-1.05 (inactive)
3,AUAGUGGAACCCUUUGUACTT against Olfr1195,-0.832 (inactive)
4,GCAGUAGCGACGAAGGAUGTT against Rnf113a2,-2.12 (active)
5,GCUCAGUUUAUACCAAAAUTT against Api5,-2.31 (active)
6,GCUAGAUUUCUACUGUGUCTT against Mindy1,0.527 (inactive)
7,GGAAUACCAGGCCUUCCUUTT against B4galnt1,-0.886 (inactive)
8,GCAAGUAACUACCAGAGUATT against Cfap20,-0.488 (inactive)
9,GGAACAUCUACAUUGUGGCTT against Tspan14,0.402 (inactive)
10,GGUUUACCCAUCUUGGCCATT against Vwf,-0.501 (inactive)
11,GGUUCCAAGUCAAAGAGUUTT against Foxl1,-0.47 (inactive)
12,GGAAGUAACCACAUCCUAUTT against Epn2,-0.628 (inactive)
13,GGAGUUCAGCAACCUGUUGTT against Tmem97,-2.08 (active)
14,CGCAUAUCUAGAAUGGUUATT against 2810021J22Rik,1.74 (inactive)
15,GGAGCUUGAAAUUGUCAUUTT against Magoh,-3.51 (active)
16,GGAAAGAGGAAGAUAAAGUTT against 2310002L09Rik,-1.17 (inactive)
17,CCUCAAGAUAAACCGACAATT against Bard1,0.388 (inactive)
18,GCAAGUGAAAUCCAAACAGTT against Nabp1,-1.54 (inactive)
19,CGACUACAAUGGGCUCAAGTT against Kifc3,-2.1 (active)
20,GCCUGUCUCCUCAAUGCUUTT against Gm9903,-0.319 (inactive)
21,CCAUGUUUAUGGCACGCUGTT against Postn,0.536 (inactive)
22,CCAUAAUAGAGGCAAUUACTT against Wscd1,0.302 (inactive)
23,GGACAGAUACGUUAUCAAGTT against Il3,1.31 (inactive)

row,Sequence,z-score
1,CCAAGGGUUGUUAAGUAUUTT against Cdh26,1.08 (inactive)
2,GGUAGCACUUUGUAUUUUATT against Spg7,0.575 (inactive)
3,GGCAGUGGGAUUACAAUGATT against Med12,2.02 (active)
4,GGAUCCUGAAACAGUUCAATT against Atm,-0.218 (inactive)
5,CGUAGAUCUGGAUUGCUUUTT against Poli,1.74 (inactive)
6,GGACGAAAAGAAGUGUUUCTT against Lamb2,-0.103 (inactive)
7,GGCCUUUGGGAAAACAUGGTT against Zcchc14,-2.16 (active)
8,GGAAGUGAUUCUGCUAUGUTT against Cenpn,-1.69 (inactive)
9,CCACAUCUCAUGUGAAACCTT against Olfr517,-0.927 (inactive)
10,GCCAAAUGAACUAGCAAUATT against Golm1,0.0585 (inactive)
11,GGCUCAGAUUUUGUGAUUCTT against Olfr894,-1.44 (inactive)
12,GCACAGUACCAUAACGGCUTT against Nampt,-2.06 (active)
13,GCAAAUUUACCUCGGUUUUTT against Olfr46,0.388 (inactive)
14,CCUCGACAUCUAAUGAAGATT against 4933405O20Rik,-1.58 (inactive)
15,GGAAGUGUGAACUUCAUCATT against Zdhhc6,2.78 (active)
16,GGUUCUUAAUGCAUUCCCGTT against Cyp2d9,-0.786 (inactive)
17,CGGACAAGUGUUUUUCGUUTT against Wwox,0.315 (inactive)
18,GGGACUGGCACCAUUUGUUTT against Cetn4,-0.289 (inactive)
19,GCUAGAGGAUGGCUGAGCUTT against Poll,-0.581 (inactive)
20,GGUGUAGACUCCAACAUGUTT against Aarsd1,1.69 (inactive)
21,GCGUAGACUUGAGGACUUATT against Uimc1,-0.705 (inactive)
22,CGCCAAACAGGCUAGAUCUTT against Ephb2,-0.101 (inactive)
23,GGAAGAGCUGGACUUCUUCTT against Hoxb2,1.71 (inactive)
